Hits are enriched below; roughly 9.2% of the tested compounds scored in any of these assays.
FLuc modulator: qHTS profiling assay for firefly luciferase inhibitor/activator using purifed enzyme and Km concentrations of substrates (counterscreen for miR-21 project) | Luciferin 4-monooxygenase (Photinus pyralis), P08659 | purified FLuc, Km substrates, luminescence inhibition | Potency, µM (top dose mostly 57.5 µM), for the others: at the highest dose activity change, negative = inhibition, usual class: inhibitors | 6.9% of 360,000 active;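 also: plate controls were vehicle for no effect and reference inhibitor for full effect; nearly all actives have a fitted effect of over 55% in size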
Target sequence (P08659 whole entry, looked up): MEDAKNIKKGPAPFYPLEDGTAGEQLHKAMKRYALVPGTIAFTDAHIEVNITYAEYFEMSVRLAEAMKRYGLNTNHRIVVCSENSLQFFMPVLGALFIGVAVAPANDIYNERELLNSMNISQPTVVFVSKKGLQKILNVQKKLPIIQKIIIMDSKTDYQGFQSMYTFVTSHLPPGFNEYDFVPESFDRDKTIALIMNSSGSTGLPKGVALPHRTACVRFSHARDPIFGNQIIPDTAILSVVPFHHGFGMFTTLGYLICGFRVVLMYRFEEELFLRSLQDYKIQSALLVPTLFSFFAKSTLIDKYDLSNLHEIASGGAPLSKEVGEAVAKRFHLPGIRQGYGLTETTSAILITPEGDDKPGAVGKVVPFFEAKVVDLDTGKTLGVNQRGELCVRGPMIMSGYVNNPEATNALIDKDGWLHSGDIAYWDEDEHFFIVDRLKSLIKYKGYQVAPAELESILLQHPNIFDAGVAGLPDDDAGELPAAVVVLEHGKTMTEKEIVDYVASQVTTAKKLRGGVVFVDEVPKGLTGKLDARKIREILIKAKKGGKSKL
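Purified P. pyralis luciferase (10nM final) with 10uM D-luciferin and 10uM ATP (Km levels) in 50mM Tris acetate pH 7.5, 10mM Mg acetate, 0.01% Tween-20, 0.05% BSA; qHTS 6-point titration, ~60 µM downward; luminescence read.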
SMN2 splice up: qHTS Assay for Enhancers of SMN2 Splice Variant Expression | HEK293 SMN2-luciferase splicing reporter, luminescence, 30-36 h | Potency, µM (titrated, usually from 46.1 µM), without a hit: at the top dose activity change, positive = activation, actives largely listed as activators | 2.8% of 210,000 active; also: % of control where 0% means no effect; nearly all actives have a fitted effect of over 55% in size
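HEK293 cells carry an SMN2 minigene-luciferase reporter in which exon 7 inclusion puts luciferase in frame. Cells were seeded at 2000 cells/well, attached for 10-12 hours, then exposed to compounds for 30-36 hours at 37C before ONE-Glo luminescence.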
NPC1 prom act: qHTS Assay for NPC1 Promoter Activators | Huh7 NPC1 promoter luciferase reporter, 24 h | Potency, µM (highest dose often 9.22 µM), inactives show at the highest dose activation, hits mostly activators | 2.4% of 320,000 active; also: % of control where 0% means no effect; nearly all actives have a fitted effect of over 60% in size
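Luciferase expression driven by the NPC1 promoter was measured in stably transfected Huh7 cells after a 24 h compound incubation, using a luciferase reagent and a luminescence read.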
ELG1 DNA repair: qHTS screen for small molecules that inhibit ELG1-dependent DNA repair in human embryonic kidney (HEK293T) cells expressing luciferase-tagged ELG1; HEK293T ELG1-luciferase reporter, luminescence, 16 h; DNA damage induced by 5-fluorouridine; Potency, µM (series often up to 46.1 µM), for inactives: at the highest dose activity change, negative = inhibition, most hits filed as inhibitors; 2.3% of 330,000 active; AID 504467, 2011; also: % is scaled to controls: 0 for no effect and ±100 for the full control effect; nearly all actives have a fitted effect of over 55% in size
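HEK293T cells expressing luciferase-tagged ELG1 (2,000/well) received 5-Fluorouridine plus compound or DMSO for 16 hr at 37 °C. Luciferase was read by ONE-Glo luminescence after 30 min at room temperature.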
ELG1 genotoxic: qHTS screen for small molecules that induce genotoxicity in human embryonic kidney (HEK293T) cells expressing luciferase-tagged ELG1 | HEK293T ELG1-luciferase reporter, luminescence, 16 h | Potency, µM (titrated, usually from 46 µM), inactives show at the highest dose activity change, positive = activation, actives largely listed as activators | 1.3% of 330,000 active | AID 504466, 2011; also: % of control where 0% means no effect; nearly all actives have a fitted effect of over 60% in size
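Luminescence read-out: rising ELG1-luciferase signal, reflecting elevated ELG1 protein under genetic stress, flags genotoxic compounds. Cells were treated for 16 hr at 37 °C before ONE-Glo detection.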
Rab9 promoter act: qHTS Assay for Rab9 Promoter Activators; Potency, µM (titrated, usually from 9.22 µM), without a hit: at the highest dose activation, negative = inhibition, usual class: activators; 2.8% of 320,000 active; AID 485297, 2010; Huh7 Rab9 promoter-luciferase reporter, luminescence, 24 h; also: % of control where 0% means no effect; nearly all actives have a fitted effect of over 60% in size
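Cells were plated at 1500 per well in reduced-serum medium with 10% FBS and left 2 h. Compound in DMSO was then added for 24 h at 37 °C. Reporter signal was read by luminescence after 10 min with luciferase detection reagent.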
Active calls of the source: *; u = inconclusive; x = no result shown; ! = not active in a repeat; [ ] = remark or other dose. Calls follow the shape of the dose curve; as a rule, active = well fitted curve in the direction sought with a large enough effect; inconclusive = small, poorly fitted or top-dose-only effect, or another doubt; inactive = no such curve, though single readings can be large; an effect the other way counts as inactive or inconclusive. Potency is read from the fitted curve at half-maximal effect.

SMILES	FLuc modulator	SMN2 splice up	NPC1 prom act	ELG1 DNA repair	ELG1 genotoxic	Rab9 promoter act
Cc1ccc(C(=O)Nc2nc3ccccc3n2CCN2CCCC2)cc1	11µM*	x	15%	u	4.6µM*	u
CCCCn1c(O)c(C(CC)=NCc2cc(OC)cc(OC)c2)c(=O)[nH]c1=O	1%	-12%	-7%	16µM*	-12%	2%
O=S(=O)(O)/C(=C\c1ccccc1)c1ccccc1 (tested in a mixture with another compound)	x	-7%[9.22 µM]	x	x	x	x
Cc1ccc(NC(=O)C2CCN(C(=O)c3cnn(-c4ccccc4)c3-n3cccc3)CC2)cc1Cl	u	-31%	x	x	x	x
O=C1NC(=O)N(Cc2ccc(F)cc2)C(=O)/C1=C\c1ccc(N2CCCC2)cc1	u	x	-4%	-12%	11%	2%
ClCC[N+]12CC[N+](CCCl)(CC1)C2 (tested in a mixture with another compound)	x	14%[9.22 µM]	x	x	x	x
C/C=C(/C)C(=O)O[C@H]1C(C)=C2C([C@@H]1OC(=O)CCCCCCC)[C@@](C)(OC(C)=O)C[C@@H](OC(=O)CCC)[C@@]1(O)[C@H]2OC(=O)[C@@]1(C)O (some centres undefined)	x	-115%	x	x	x	x
FC(F)(F)c1ccc(CSc2ccccn2)cc1	15µM*	x	1%	3%	2%	7%
COc1ccc(-c2n[nH]c(=S)n2-c2ccc3c(c2)OCCO3)cc1OC	12µM*	x	1%	u	u	8%
O=c1[nH]c(=S)[nH]c(O)c1N=Nc1ccc(SC(F)F)cc1	1.2µM*	x	3.2µM*	u	6.5µM*	3.2µM*
COc1cccc(NP(=O)(Oc2ccc(Cl)cc2)Oc2ccc(Cl)cc2)c1	-2%	-27%	-1%	21µM*	-7%	-4%
COc1ccc(CCN2CCCC(CN(C)C(=O)c3cc(C)oc3C)C2)cc1 (centres undefined)	13µM*	x	2.5µM*	u	18µM*	2.2µM*
Cc1ccc2nc(N3CCC(C(=O)N4CCC5(CC4)OCCO5)CC3)sc2c1	12µM*	x	u	u	0%	u
CCCCOCCCn1c(N)c(C(=O)OCCOC)c2nc3ccccc3nc21	2%	11%	-1%	u	-10%	-3%
CCC[CH2][Sn]([Cl])([Cl])[Cl]	x	6%	x	x	x	x
O=C(CCn1c(=O)oc2ccccc21)N1CCN(C(c2ccccc2)c2ccccc2)CC1	-1%	-24%	0%	13µM*	-13%	0%
NC(Cc1nc2ccccc2[nH]1)c1ccc(Cl)cc1 (centres undefined)	11µM*	x	14%	u	13µM*	u
COc1ccc(-n2c(/C=C/c3ccc(O)c(OC)c3)nc3ccccc3c2=O)cc1	u	x	-7%	u	-1%	3%
C/C(=N\NC(=S)Nc1ccccc1)c1c(O)n(C)c(=O)n(C)c1=O	12µM*	28%	6%	u	7%	-2%
c1nc(N2CC2)c2cnn([C@@H]3CCCCO3)c2n1	x	-11%[9.22 µM]	x	x	x	x
COc1ccc2nc(N3CCN(C(=O)CS(=O)(=O)c4ccc(C)cc4)CC3)sc2c1	4.8µM*	x	x	x	x	x
NC(N)=N/N=C/c1cn(-c2ccccc2)nc1-c1cccs1	4.3µM*	-14%	0%	0%	1%	-3%
O=C(NCc1cc(C(F)(F)F)ccc1Cl)c1cccc2c1C(=O)c1ccc(Cl)cc1S2(=O)=O	x	x	x	u	2%	x
COc1ccc(-n2c(/C=C/c3ccc4c(c3)OCO4)nc3ccccc3c2=O)cc1	-11%	-40%	1%	23µM*	-11%	-1%
Cc1ccc(-c2nc(N3CCOCC3)s[n+]2-c2ccccc2)cc1	9.5µM*	22%	8%	u	u	24%
SMILES	FLuc modulator	SMN2 splice up	NPC1 prom act	ELG1 DNA repair	ELG1 genotoxic	Rab9 promoter act
COc1cc2c(cc1OC)[C@H]1C(=O)c3ccc4c(c3O[C@H]1CO2)C[C@@H](C(C)(C)O)O4	x	x	x	-20%	-6%	x
CCCNC(=O)c1c(N)n(CC2CCCO2)c2nc3ccccc3nc12 (centres undefined)	-3%	-14%	1%	u	-6%	12%
CN(C)C(=O)Oc1ccc(-c2cn3cc(Cl)ccc3n2)cc1	0.95µM*	8.9µM*	0.71µM*	u	u	0.4µM*
CC1CN(CC(=O)c2ccccc2Cl)CC(C)O1 (centres undefined)	-17%	x	-1%	17%	1%	-4%[1.84 µM]
CCn1c(O)c(N=Nc2cccc(S(=O)(=O)N3CCOCC3)c2)c(=O)n(CC)c1=S	-1%	x	0%	18µM*	-5%	-1%
Nc1ccc(Cl)c(Cl)c1	x	4%	x	x	x	x
Cc1c(OCC(F)(F)F)ccnc1CS(=O)c1nc2ccccc2[nH]1 (centres undefined)	13µM*!	-10%	2.8µM*	u	13%	4µM*
CC1CCN(C(=O)c2ncn(C)c2C(=O)N2CCC(C)CC2)CC1	x	x	x	u	3%	x
COc1ccc(NC(=O)O/N=C/c2ccccc2)cc1	9.5µM*	x	3.5µM*	u	u	u
CCNC(C)(C)[C@@H](SS)c1ccc(Br)cc1	x	-10%[9.22 µM]	x	x	x	x
CCC(C)NC(=O)CCC(=O)OC1O[C@H]2OC3(C)CC[C@H]4[C@H](C)CCC(C1C)C24OO3 (some centres undefined)	-3%	x	-18%	u	-8%	-22%
COC(=O)c1ccc(-c2nc(-c3ccc(Br)o3)no2)cc1	1.7µM*	12%	3.2µM*	u	u	4µM*
N#CC(Cl)(Cl)Cl	x	12%	x	x	x	x
CC(C)Oc1ccc(CNC(=O)Oc2ccccc2)cc1	6.7µM*	x	3.5µM*	-2%	5%	3.2µM*
CN1C(=O)C(=Cc2ccccc2OCc2ccccc2Cl)C(=O)N(C)C1=O	u	6%	-4%	15%	-1%	-4%
C[As+](C)(c1ccc(Br)c([N+](=O)[O-])c1)c1ccc(Br)c([N+](=O)[O-])c1.O=[N+]([O-])O	x	-1%[9.22 µM]	x	x	x	x
